# Screening results (PubChem)
# HCMV inh = qHTS Assay for inhibitors of the human cytomegalovirus (HCMV). HFF cells, HCMV-luciferase reporter, 72 h; hits give low values. activity change, negative = inhibition, % at 57.5 µM. 4.5% of 410,000 active; in the data active = activity change below about -60%; inconclusive = no clear call, values can overlap the other calls; inactive = above about -39%
#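 Two compound doses tested in HFFs infected with HCMV-luciferase, MOI 1 PFU/cell, 72 h at 37C. Lysate luminescence read with OneGlo; data normalized against buffer-only and 10uM Salinomycin inhibitor controls.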
# HCV inh = qHTS Assay for Inhibitors of Hepatitis C Virus (HCV). Huh7.5.1 HCVcc-Cre infection, luciferase reporter, 44 h. Potency, µM (top dose mostly 41.8 µM), usual class: inhibitors. 3.4% of 340,000 active; active = well fitted inhibition curve with a large enough effect; inconclusive = small, poorly fitted or top-dose-only effect, or another doubt; inactive = no such curve, though single readings can be large or run the other way
#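 HCVcc-Cre virus at an moi near 0.5 was added right after compound to cells cultured 4 h from seeding (1,000 cells/well). Luciferase activity was determined 44 h later, 15 min after substrate addition at RT.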
# Vaccinia Venus = qHTS for Stage-Specific Inhibitors of Vaccinia Orthopoxvirus: Venus Reporter Primary qHTS; Vaccinia virus Venus reporter expression, fluorescence; Potency, µM (doses to about 36.5 µM), actives largely listed as inhibitors; 0.46% of 330,000 active; calls by dose curve; tested in A549 cells; note: nearly all actives have a fitted effect of over 30% in size
# FMDV antiviral = High Throughput Screening for Foot and Mouth Disease Virus Antivirals. 1.2% of 410,000 active. Potency, µM (highest dose often 57.9 µM), actives largely listed as inhibitors. FMDV antiviral cell-based qHTS; calls by dose curve; tested in HEK293T cells; note: read-out not given here; nearly all actives have a fitted effect of over 45% in size
# Vaccinia mCherry = qHTS for Stage-Specific Inhibitors of Vaccinia Orthopoxvirus: mCherry Reporter Primary qHTS; 0.63% of 310,000 active; Vaccinia virus mCherry reporter infection, fluorescence; Potency, µM (highest dose often 36.5 µM), hits mostly inhibitors; AID 720579, 2013; calls by dose curve; tested in A549 cells; note: nearly all actives have a fitted effect of over 35% in size
# A number is an active result; - = inactive; ? = inconclusive; . = no result given; + = active, no number; [ ] = remark or other dose. Sampled rows, rich in hits. Any-hit rate of the full collection: about 7.3%.
SMILES,HCMV inh,HCV inh,Vaccinia Venus,FMDV antiviral,Vaccinia mCherry
c1ccc(Nc2ccccc2)cc1,-,-,-,-,-
Cc1ccc(NC(=O)CN2C(=O)c3ccccc3Sc3ncccc32)c(C)c1,-,.,-,-,-
COCCCNc1nc(-c2ccc(Cl)cc2)nc2ccccc12,-,13µM,-,-,-
Cc1ccc(-c2cc(NC(=O)CCl)n(-c3ccccc3)n2)cc1,-96.7,?,-,22.4µM,-
CCOCCn1ccc2c(OCC(=O)Nc3cc(OC)ccc3OC)cccc2c1=O,-,8.91µM,-,?,-
Cc1cc2c(cc1C)N(C(=O)CCl)CCN2C(=O)CCl,-,4µM,-,8.9µM,-
COc1cc(OC)c(NC(=O)c2c(N3CCCC3=O)c3cc(C)ccc3n2C)cc1Cl,-,.,-,-,-
O=C(Cn1c(SCC(=O)Nc2ccc(F)cc2)nc2ccccc21)NCc1ccc(F)cc1,-,.,-,-,-
Cc1ccc([C@H]2C[C@H](n3cc(-c4ccc(F)cc4)nn3)[C@@H](O)CN2CC2CCCCC2)cc1,-,.,-,-,-
CC1CC(C)CN(C(=O)c2ccc(S(=O)(=O)N3CC(C)CC(C)C3)cc2)C1 (configuration not stated),-65,-,-,-,-
COc1ccc(-c2nc(N/N=C(\C)c3ccc(O)cc3)c3ccccc3n2)cc1,-,10µM,.,-,.
COc1ccc(/C=C2\SC(N)=NC2=O)cc1,-,-,-,-,-
COc1ccc(S(=O)(=O)N(C)C[C@H]2Oc3c(NC(=O)Nc4ccc(C(F)(F)F)cc4)cccc3C(=O)N([C@H](C)CO)C[C@@H]2C)cc1,.,?,10µM,?,?
Cc1noc(C)c1S(=O)(=O)N1CCCC(C(=O)N2CCN(C3CCCCC3)CC2)C1 (configuration not stated),-,-,-,-,-
O=C(NNc1nc2ccc(F)cc2s1)c1cccc(F)c1,-81.4,?,-,-,?
O=C1CC(c2ccccc2)NC(=O)N1 (configuration not stated),-99.0,-,-,-,.
COc1cc2c(cc1NC(=O)CCC(=O)O)oc1ccccc12,-,?,-,-,-
Cc1nnc(SCC(=O)Nc2cccc(S(=O)(=O)N(C)c3ccccc3)c2)s1,-,7.1µM,-,?,-
CCOCCCn1c(=N)c(C(=O)NCc2cccnc2)cc2c(=O)n3cc(C)ccc3nc21,-66.6,.,-,-,-
Cc1cc(C)c(C#N)c(SCCS(=O)(=O)Cc2ccc(Cl)cc2)n1,-,-,-,-,-[1.46 µM]
O=C(CSc1nnnn1C1CC1)N1CCN(c2cccc(Cl)c2)CC1,-,13µM,.,-,.
O=C(N[C@@H](Cc1ccccc1)C(O)c1nc2ccccc2[nH]1)c1ccccn1 (some centres not stated),-,.,.,.,.
C[C@H]1CC[C@]2(NC1)O[C@H]1C[C@H]3[C@@H]4CC[C@H]5C[C@@H](O[C@@H]6O[C@H](CO)[C@H](O[C@@H]7O[C@H](CO)[C@@H](O)[C@H](O[C@@H]8OC[C@@H](O)[C@H](O)[C@H]8O)[C@H]7O[C@@H]7O[C@H](CO)[C@@H](O)[C@H](O)[C@H]7O)[C@H](O)[C@H]6O)CC[C@]5(C)[C@H]4CC[C@]3(C)[C@H]1[C@@H]2C,.,.,?,25µM,?
Cc1nc2ccccc2n1/N=C/c1ccc([N+](=O)[O-])s1,-82,4.5µM,-,?,-
Cc1ccccc1C1(CC(=O)N2CCCC(C)C2)CC(=O)N(Cc2cccnc2)C1=O (configuration not stated),.,.,-,-,-
SMILES,HCMV inh,HCV inh,Vaccinia Venus,FMDV antiviral,Vaccinia mCherry
C[C@H](CO)N1C[C@H](C)[C@@H](CN(C)C)Oc2c(NS(=O)(=O)c3ccc(F)cc3)cccc2C1=O,-73,-,-,-,-
CC(=O)c1cccc(S(=O)(=O)NCCc2csc3nc(-c4ccc(F)cc4)nn23)c1,-,.,-,-,-
CC12CCC(=O)N1C(C(=O)Nc1cc(Cl)ccc1N1CCCC1)CS2 (configuration not stated),-,8.9µM,-,-,-
CCN(CC)C(=O)c1oc2ccc(S(=O)(=O)N3CC(C)CC(C)C3)cc2c1C (configuration not stated),-88,3.5µM,-,-,-
C=CCn1c(=O)[nH]c2cc(C(=O)N3CCN(c4cccc(Cl)c4)CC3)ccc2c1=O,-,-,-,28µM,?
CCN(CC)C(=O)c1ncn(C)c1C(=O)N(CC)CC,-66,-,-,-,-
NC(=S)N/N=C/c1ccccc1OC(=O)c1cc2ccccc2oc1=O,+,-,.,-,.
NS(=O)(=O)c1cccc(NC(=O)COC(=O)CNC(=O)c2ccc(-c3ccccc3)cc2)c1,-,-,.,-,.
CCOC(=O)CSC1=NC(=O)/C(=C/c2ccc(OC)cc2)S1,.,?,?,25µM,?
CCOc1ccc(CNC(=O)CSc2nnc(C)c3c(C)n(-c4ccc(Cl)cc4)nc23)cc1,-,.,-,?,-
CCN(CC(=O)N1CCC(C)CC1)S(=O)(=O)c1ccc(C)cc1,-,-,-,-,-
CNC(=O)c1nc(C)c(C2(C)CC(c3ccccc3)=NO2)s1 (configuration not stated),-,-,-,-,-
CCSc1nc2c([nH]c3ccccc32)c(=O)n1-c1cccc(OC)c1,-63,.,-,-,-
COc1ccc(/C=N/NC(=O)c2ccoc2C)cc1COc1ccc(Cl)cc1,-,?,-,22.4µM,?
CCCCNc1c(-c2ccc(OC)c(SC3CCCCC3)c2)nc2cc(C)ccn12,-,4µM,?,25µM,-
O=C(Cc1ccc(Cl)cc1)Nc1ccc2oc(=O)ccc2c1,-64,?,-,-,-
COc1ccc2[nH]cc(CCO)c2c1,.,.,-,-,-
CCN1C(=O)[C@H]2[C@H]3CN=C(SCc4ccc(C#N)cc4)N3[C@@](C)(C(=O)OC)[C@H]2C1=O,-,-,-,-,-
Cc1ccc(C)c(C(O)c2ncc(-c3ccccc3Cl)[nH]2)c1 (configuration not stated),-,.,-,-,-
c1ccc(-c2cn3ccccc3n2)cc1,-,-,-,-,-
Cc1ccc(C)c2c3c([nH]c12)-c1nonc1CC3,-,10µM,-,-,.
COc1ccc(Oc2ccc(/C=C/C(=O)c3ccc(O)cc3)cc2[N+](=O)[O-])cc1,-98,?,?,?,?
CCOC(=O)c1nnn(CC(=O)Nc2cc(F)ccc2F)c1C(=O)OCC,-,-,-,-,-
